# Marburg entry inh = qHTS for inhibitors of binding or entry into cells for Marburg Virus; Marburg virus pseudotyped entry inhibition, cell reporter; 300,000 tested, 1.8% active; Potency, µM (titrated, usually from 37.8 µM), without a hit: at the top dose activity change, negative = inhibition, usual class: inhibitors; calls by dose curve; tested in HEK293 cells; further: potency means the concentration at half of the fitted maximal effect; on the % scale 0 is the no-effect control and ±100 the full control effect
# FMDV antiviral = High Throughput Screening for Foot and Mouth Disease Virus Antivirals | FMDV antiviral cell-based qHTS | Potency, µM (doses to about 57.9 µM), for inactives: at the top dose activity change, negative = inhibition, hits mostly inhibitors | 410,000 tested, 1.2% active; calls by dose curve; tested in HEK293T cells; further: read-out not given here; potency means the concentration at half of the fitted maximal effect; on the % scale 0 is the no-effect control and ±100 the full control effect; nearly all actives have a fitted effect of over 45% in size
# HCV inhibitor = qHTS Assay for Inhibitors of Hepatitis C Virus (HCV). 340,000 tested, 3.4% active. AID 651820, 2012. Huh7.5.1 HCVcc-Cre infection, luciferase reporter, 44 h. Potency, µM (highest dose often 41.8 µM), inactives show top-dose activity change, negative = inhibition, actives largely listed as inhibitors; active means well fitted inhibition curve with a large enough effect; inconclusive means small, poorly fitted or top-dose-only effect, or another doubt; inactive means no such curve, though single readings can be large or run the other way; further: potency means the concentration at half of the fitted maximal effect; on the % scale 0 is the no-effect control and ±100 the full control effect
#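 1,000 cells/well; 4 h culture; + compound; + HCVcc-Cre (~0.5 moi); 44 h; luciferase substrate, RT 15 min; read 15 sec.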
# LASV entry inh = qHTS for Inhibitors of binding or entry into cells for Lassa Virus. Lassa virus pseudotype entry inhibition, cell reporter. Potency, µM (top dose mostly 37.9 µM), without a hit: at the top dose activity change, negative = inhibition, hits mostly inhibitors. 300,000 tested, 1.2% active. AID 540256, 2011; calls by dose curve; tested in HEK293 cells; further: potency means the concentration at half of the fitted maximal effect; on the % scale 0 is the no-effect control and ±100 the full control effect; nearly all actives have a fitted effect of over 50% in size
# HCMV inh = qHTS Assay for inhibitors of the human cytomegalovirus (HCMV) | 410,000 tested, 4.5% active | HFF cells, HCMV-luciferase reporter, 72 h; hits give low values | activity change, negative = inhibition, % at 57.5 µM; in the data active means activity change below about -60%; inconclusive means no clear call, values can overlap the other calls; inactive means above about -39%; further: on the % scale 0 is the no-effect control and ±100 the full control effect
#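 Two-dose cell screen: HFF monolayers treated with compounds and infected with luciferase-expressing HCMV at 1 PFU/cell, 72 h at 37C, then lysed for luciferase measurement.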
# SARS PLP yeast = qHTS of Yeast-based Assay for SARS-CoV PLP | S. cerevisiae expressing SARS-CoV PLpro, growth rescue | Potency, µM (highest dose often 32.9 µM), for inactives: top-dose activity, positive = growth rescue, hits mostly activators | 330,000 tested, 0.19% active | AID 485353, 2010; calls by dose curve; further: potency means the concentration at half of the fitted maximal effect; 0% is about no effect; nearly all actives have a fitted effect of over 55% in size
# Active calls of the source: *; ? = inconclusive; · = not tested or not shown; [ ] = another dose, or the depositor's remark. An excerpt weighted towards active compounds, which were near 8% of everything screened.
SMILES,Marburg entry inh,FMDV antiviral,HCV inhibitor,LASV entry inh,HCMV inh,SARS PLP yeast
COc1cccc(NC(=O)c2oc3ccc(S(=O)(=O)N4CCC5(CC4)OCCO5)cc3c2C)c1,·,-26%,·,?,-7,·
COC(=O)c1ccc(Cl)c(NC(=O)C2CCN(S(=O)(=O)Cc3ccccc3)CC2)c1,?,-19%,·,-2%[46.1 µM],-9,·
COc1ccc(OC)c(CNC(=O)c2ccc(-c3nc(CSc4ccccc4)c(C)o3)cc2)c1,·,-20%,·,-21%[46.1 µM],11,·
CCCCCCCN1C2=NCCCN2c2ccccc21,?,?,10µM*,?,?,-3%
Cc1ccc(Nc2cc(C)nc(N3CCOCC3)n2)cc1,5.6µM*,11%,?,23%,276,12%
Cc1cccc(NC(=O)c2oc3ccccc3c2NC(=O)Cc2coc3cc(C)cc(C)c23)c1,-18%[46.1 µM],-1%,·,-17%[46.1 µM],-4,·
Cc1ccc(C(=O)O/N=C(\N)c2cccc([N+](=O)[O-])c2)cc1,0%,-21%,2%,?,33,-11%
CCC1CN(C(=O)N2CCC(C(=O)N3CCN(c4ccccc4F)CC3)CC2)c2ccccc2O1 (stereo not given),·,?,·,?,-9,·
CCCn1ccc2c(OCC(=O)NCc3ccccc3Cl)cccc2c1=O,·,-26%,·,?,11,·
CC[n+]1c(/C=C/C=C2/N(C)c3ccccc3C2(C)C)sc2ccccc21,0.92µM*,·,·,1.3µM*,·,·
Cn1cc(-c2cc3n(n2)CCC(=O)N3CCCC(=O)Nc2ccccc2Cl)c2ccccc21,·,-27%,·,-25%[46.1 µM],-62*,·
COc1cc(/C=N/NC(=S)Nc2cccc(C(=O)O)c2)ccc1O,?,?,2%,?,-27,-4%
Cc1cc(C(=O)Nc2ccccc2-c2nc(CNC(=O)C3COc4ccccc4O3)c(C)o2)c(C)o1 (stereo not given),·,9%,·,·,·,·
COCCNCCCOc1ccc(Br)cc1Cl,?,9%,10µM*,?,-13,-5%
COc1cccc(C(C)(O)c2nc(-c3ccc(N(C)C)cc3)cs2)c1 (stereo not given),·,-7%,·,·,-74*,·
COC(=O)c1cccc(NC(=O)c2ccc3c(c2)C(=O)N(CC2CCCO2)C3=O)c1 (stereo not given),-14%,?,0%,1%,-9,-3%
COc1ccc(NC(=O)CCn2cnnn2)cc1,·,12%,·,-7%[46.1 µM],2,·
O=C(CSc1nc2c([nH]c3ccccc32)c(=O)n1-c1ccccc1)Nc1ccccc1C(F)(F)F,·,-6%,·,12%[46.1 µM],36,·
Cc1c(-c2ccccc2)nc2ccccc2c1C(=O)Oc1ccc([N+](=O)[O-])cc1,?,?,?,?,-76*,-1%
CCOC(=O)c1scc(-c2ccccc2)c1S(=O)(=O)N1CCN(c2ccccc2OC)CC1,·,-20%,·,?,-19,·
C=CC[C@@H](CC(=O)N[C@@H](CO)Cc1ccccc1)C(=O)N[C@H](COC(=O)[C@@H](CC=C)CC(=O)OC(C)(C)C)Cc1c[nH]c2ccccc12,·,35µM*,?,·,-7,-5%
C=CCn1c(O)c(C(CC)=Nc2ccc(N(CC)CC)cc2)c(=O)[nH]c1=O,-1%,-20%,?,3.3µM*,18,0%
N#CC(C#N)=Cc1ccccc1OCc1ccccc1,·,·,·,·,·,-3%
c1cnc(N2CCN(c3ncc4c(n3)CCNC4)CC2)nc1,2%[46.1 µM],-12%,·,-3%[46.1 µM],16,·
CCCCn1cc2c(c1-c1cccc(C)c1)c(=O)n(C)c(=O)n2C,·,-24%,10µM*,·,12,2%
SMILES,Marburg entry inh,FMDV antiviral,HCV inhibitor,LASV entry inh,HCMV inh,SARS PLP yeast
O=C(NNC(=O)c1cccc(S(=O)(=O)N2CCc3ccccc32)c1)c1ccccc1,?,0%,5µM*,?,?,3%
Cc1ccc2ncc(C(=O)c3ccc(C)c(C)c3)c(S(=O)(=O)c3ccc(F)cc3)c2c1,?,-16%,·,·,-74*,·
CCCC(NC(=O)CCl)c1ccccc1 (stereo not given),?,?,?,-15%,-72*,26%
Cc1cc(C)cc(NC(=O)CSc2oc(-c3ccco3)nc2S(=O)(=O)c2ccc(Cl)cc2)c1,?,-1%,·,0%[46.1 µM],-62*,·
COc1ccc2nc(N3CCN(C(=O)c4ccco4)CC3)sc2c1,·,11%,·,-5%[46.1 µM],14,·
COc1cccc(NC(=O)c2cc3c(-c4ccc(Cl)cc4)nn(C)c3s2)c1,-22%[46.1 µM],?,·,?,?,·
O=C(Nc1ccc(N2CCN(C(=O)c3ccco3)CC2)cc1)c1ccco1,?,24%,5%,15%,-31,-2%
Cc1oc(C(C)(C)C)cc1C(=O)N1CCN(c2ncccc2C(F)(F)F)CC1,-2%,-23%,-2%,-23%,-23,1%
COc1ccc(CN(C)CC(=O)Nc2sc3c(c2C#N)CCC3)cc1OC,·,-6%,11µM*,·,10,-1%
COc1ccc2c(Sc3ccccc3)c(C(=O)NCCCN3CCCCC3)[nH]c2c1,?,-12%,·,?,?,·
CCOC(=O)c1c(C)oc2nc(C)nc(NCc3cccc(OC)c3)c12,·,-20%,·,-2%[46.1 µM],-1,·
CN(c1ccccc1)c1nc(N)c([N+](=O)[O-])c(Nc2ccccc2F)n1,·,-20%,5.6µM*,·,5,0%
CCN1C(=NCc2ccc(OC)cc2)NC(c2ccccc2)C(C(=O)OC)=C1C (stereo not given),-22%[14.2 µM],·,·,·,·,·
CCCCCCN1C[C@@H](n2cc(-c3ccc(F)cc3)nn2)[C@H](O)C[C@@H]1c1ccccc1,·,-10%,·,·,1,·
CC(=NNC(=S)N1CC2CCC(CC2)C1)c1cccc(C)n1,?,-8%,?,?,-83*,·
CCCNC(=S)N1CCN(c2nc(-c3ccc(C)cc3)cs2)CC1,?,?,13µM*,-11%,?,0%
Cc1cc(Cl)ccc1NC(=S)NCC(C)C,?,23%,-5%,0%,-73*,?
Cc1ccc(CNC(=O)CCc2nc(-c3cccs3)no2)cc1,·,2%,-11%,·,-75*,-11%
C#CCNC(=O)[C@H]1C=C(OC)C(=O)C[C@H]2c3ccccc3C[C@]12C,8%[14.2 µM],·,·,·,·,·
CCC(C)c1ccc(OCc2ccc(C(=O)O)o2)cc1 (stereo not given),?,11µM*,20%,?,127,-6%
